Measurements reported in PubChem BioAssay AID504832 (National Center for Advancing Translational Sciences (NCATS), 2011).
Out of some 310,000 compounds screened, about 18,000 (5.8%) were called active. Another 22% or so got no clear call; they are omitted. Shown is part of a subset that was picked to be rich in actives. Entries that show only a call come without a potency. Values without a mark were called inactive. The call rests on the fitted dose curve; in most records, active means well fitted inhibition curve with a large enough effect; inconclusive means small, poorly fitted or top-dose-only effect, or another doubt; inactive means no such curve, though single readings can be large or run the other way.

assay: Primary qHTS for delayed death inhibitors of the malarial parasite plastid, 48 hour incubation; details: P. falciparum luciferase growth in erythrocytes; series mostly up to 28.7 µM
Method in brief: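 In quantitative HTS format, infected erythrocytes bearing luciferase-reporter parasites were treated for a single generation at 37 C. Luminescence after adding detection reagent served as the growth measure.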
Potency means the concentration at half of the fitted maximal effect.

Row | Structure (SMILES) | Potency | activity change, negative = inhibition
1 | O=C(c1cc2cc(F)ccc2[nH]1)N1CCN(c2ccc(F)cc2)CC1 | inactive | 
2 | C[C@@H]1NC(=O)[C@@]2(C)[C@@H](c3ccccc3)[C@H]3COc4ccccc4[C@@H]3N2C1=O | inactive | 
3 | Cc1ccc(N2C(=O)CC(Nc3cccc4ccccc34)C2=O)cc1 (centres undefined) | inactive | 
4 | COc1cc(C(=S)N2CCOCC2)ccc1O | inactive | 
5 | COc1cc(OC)c(NC(=O)c2ccc(Br)o2)cc1Cl | 8.28 µM (active) | 
6 | Cc1cc(C)cc(OCc2nnc(SCC(=O)Nc3ccccc3)o2)c1 | inactive | 
7 | Cc1cc(OCC(=O)Nc2c(C)n(C)n(-c3ccccc3)c2=O)ccc1[N+](=O)[O-] | inactive | 
8 | CCCc1nc2c(C)cc(-c3nc4ccccc4n3C)cc2n1Cc1ccc(-c2ccccc2C(=O)O)cc1 | 3.79 µM (active) | 
9 | COc1ccc(CCn2c(-c3ccco3)nc3nc4ccccc4nc32)cc1OC | inactive | 
10 | CC[C@@H](C)[C@H](NC(=O)CCc1c(C)c2cc3c4c(oc3c(C)c2oc1=O)CCCC4)C(=O)O | inactive | 
11 | CN1C(C(=O)NCc2ccco2)CC2Cn3c(nc4ccccc43)C21 (centres undefined) | inactive | 
12 | COc1cc(/C=N/NC(=O)c2ccoc2C)ccc1OCCN1CCCCC1 | inactive | 
13 | CCc1nc(Nc2ccc(NC(C)=O)cc2)c2oc3ccccc3c2n1 | inactive | 
14 | COc1ccc(C(=O)NC(C)Cn2nc(C)cc2C)cc1OC1CCN(C(C)=O)CC1 (centres undefined) | inactive | 
15 | Cc1nc2sccn2c(=O)c1S(=O)(=O)NCCc1ccccc1 | inactive | 
16 | CC(c1ccccc1)(c1ccccc1)c1ccncc1 | 16.5 µM (active) | 
17 | Cc1nn(C)cc1CNC(=O)Nc1ccc(Cl)cc1 | inactive | 
18 | COc1ccc(NC(=O)NN2CCN(C)CC2)c(OC)c1 | inactive | 
19 | Cc1ccnc(NS(=O)(=O)c2ccc(NC(=O)c3oc4ccc(F)cc4c3C)cc2)n1 | inactive | 
20 | CC(=O)N(Cc1cc(=O)[nH]c2ccccc12)c1ccc(C)cc1C | inactive | 
21 | Cc1ccc(NC(=O)CCCNC(=O)c2ccc(Cl)cc2)cc1S(=O)(=O)N1CCCCC1 | inactive | 
22 | CN(NS(=O)(=O)c1cccs1)c1ncc(C(F)(F)F)cc1Cl | inactive | 
23 | Cc1cc(Cl)nc(NC(=O)Nc2cccc(Cl)c2)n1 | inactive | 
24 | COC(=O)c1cccc(N(CC(=O)NCC2CCCO2)C(=O)CCC(=O)Nc2cc(C)on2)c1 (centres undefined) | inactive | 
25 | O=C(CSc1nnnn1-c1ccc(O)cc1)c1ccc(F)cc1 | inactive | 
26 | COC(=O)c1cc(NS(=O)(=O)c2ccc3c(c2)c(=O)n(C)c(=O)n3C)cc(C(=O)OC)c1 | inactive | 

Row | Structure (SMILES) | Potency | activity change, negative = inhibition
27 | CCn1c2ccccc2c2cc(NC(=O)COC(=O)c3cc(S(=O)(=O)N4CCCCC4)ccc3Cl)ccc21 | inactive | 
28 | CCOC(=O)C1CCN(C(=O)Cn2cc(C#N)c3ccccc32)CC1 | inactive | 
29 | CSc1nc2ccccc2c(=O)n1Cc1ccc(F)cc1 | inactive | 
30 | Cc1cc(C)cc(NC(=O)NCc2ccccn2)c1 | inactive | 
31 | O=C(COC(=O)c1cnc(Cl)c(Cl)c1)NCc1ccco1 | inactive | 
32 | CN(C(=O)c1ccccc1)c1nccnc1C#N | inactive | 
33 | O=C(Nc1cccc(-n2cnnn2)c1)c1cccnc1 | inactive | 
34 | COc1ccc(OCCn2ccnc2C)cc1 | inactive | 
35 | COc1cccc(-n2cc3c(c2-c2ccccc2)c(=O)n(C)c(=O)n3C)c1 | 5.22 µM (active) | 
36 | Nc1cc(N)nc(SCc2ccc(Cl)cc2)n1 | inactive | 
37 | CC(NC(=O)CSc1nc2c(cc1C#N)CN(C)CC2)c1ccccc1 (centres undefined) | 10.4 µM (active) | 
38 | O=C(COC(=O)c1cccc(Cl)c1)NC1CCCCCCC1 | inactive | 
39 | COc1cc(NC(=O)C2CC(c3ccccc3O)=NO2)c(OC)cc1Cl (centres undefined) | inactive | 
40 | O=C(NCCc1ccco1)C(=O)NCCC1CCCCN1S(=O)(=O)c1ccccc1 (centres undefined) | inactive | 
41 | OC(COc1ccc(Br)cc1)CN1CCCC1 (centres undefined) | inactive | 
42 | CN1CCN(c2nc(Nc3ccc(O)cc3)nc3ccccc23)CC1 | 2.94 µM (active) | 
43 | CCOC(=O)Cc1csc(SCC(=O)Nc2ccc(C)cc2F)n1 | inactive | 
44 | CC(C)C(c1nnnn1C1CCCCC1)N1CCN(C(=O)c2ccco2)CC1 (centres undefined) | inactive | 
45 | O=C(OCC(=O)N1CCCC1)c1ccc(Cl)nc1 | inactive | 
46 | O=c1oc2c(CN3CCCCC3)c(O)ccc2c2c1CCCCC2 | 2.94 µM (active) | 
47 | Oc1ccccc1C1=NN(c2ccccc2)C(c2ccccc2)C1 (centres undefined) | 1.31 µM (active) | 
48 | O=[N+]([O-])c1ccc(S(=O)(=O)Nc2cccc(-c3ccc(N4CCCC4)nn3)c2)cc1 | inactive | 
49 | Cc1ccc(C)c(N(CC(=O)NCc2ccco2)C(=O)CCC(=O)Nc2ccccn2)c1 | 14.7 µM (active) | 
50 | Cc1ccc(CNC(=O)C(=O)c2cn(CC(=O)N3CCCC3)c3ccccc23)cc1 | inactive | 
51 | O=C(OC1CCOC1=O)c1cccc(S(=O)(=O)Nc2ccc(F)cc2)c1 (centres undefined) | inactive | 
52 | O=C(CN1CCCCCC1)Nc1ccc(S(=O)(=O)N2CCCCC2)cc1 | inactive | 

Row | Structure (SMILES) | Potency | activity change, negative = inhibition
53 | COc1ccc(CCn2nnnc2C(c2ccccc2)N2CCN(C)CC2)cc1OC (centres undefined) | inactive | 
54 | COc1ccc(C(=O)CC(=O)C(=O)Nc2cc([N+](=O)[O-])ccc2OC)cc1 |  | -19.7% [at 0.00184 µM]
55 | Cc1ccc(N2C(=O)C3N=NN(CC(=O)N4N=C(c5cccc6ccccc56)CC4c4ccccc4)C3C2=O)cc1 (centres undefined) | 13.1 µM (active) | 
56 | O=C(c1cc(COc2ccc(F)c(F)c2)on1)N1CCOCC1 | inactive | 
57 | COc1ccc(N2CC(C(=O)N[C@@H](C)C(=O)N3CCCCC3)CC2=O)cc1 (some centres undefined) | inactive | 
58 | COc1ccc(NC(=O)CCC(=O)Nc2cc(OC)c(NC(=O)c3ccco3)cc2OC)c(OC)c1 | inactive | 
59 | Cc1ccc(C(=O)NCC(=O)NCc2cc(=O)n(C)c(=O)n2C)cc1 | inactive | 
60 | O=C(Nc1ccc(N2C(=O)c3cccc4cccc(c34)C2=O)cc1)c1ccc(N2CCCCC2)c([N+](=O)[O-])c1 | inactive | 
61 | N/C(=N\OC(=O)Cc1ccccc1[N+](=O)[O-])c1ccc(Br)cc1 | inactive | 
62 | CN(C)C(=O)c1ccc(NC(=O)COC(=O)c2cc3c(s2)CCCCC3)cc1 | inactive | 
63 | CCOC(=O)Cc1csc(NC(=O)CSc2ccc(Br)cc2)n1 | 10.4 µM (active) | 
64 | O=C(CNC(=O)c1ccccc1)Oc1ccc([N+](=O)[O-])cc1 | inactive | 
65 | O=C(CN1CCOCC1)Nc1cc(Cl)ccc1Cl | inactive | 
66 | c1ccc(NCc2cccc3ccccc23)nc1 | inactive | 
67 | CC(C)CCN(C(=O)c1csnn1)C(C(=O)NC1CCCC1)c1ccccc1 (centres undefined) | inactive | 
68 | ClC(Cl)(Cl)c1ccccc1 | inactive | 
69 | COc1ccccc1NC(=O)C1=C(C)Nc2nnnn2C1c1cccc(Br)c1 (centres undefined) | inactive | 
70 | COc1ccc(C(=O)NC2CC2)cc1OC1CCN(Cc2cnn(C)c2)CC1 | inactive | 
71 | CCCCCN(C(=O)CCC(=O)OCC(=O)NCc1ccc(OC)cc1)c1c(N)n(CCCC)c(=O)[nH]c1=O | inactive | 
72 | COc1ccc(C(C)NC(=O)C23CC4CC(CC(C4)C2)C3)cc1 (centres undefined) | inactive | 
73 | Cc1nn(C)cc1S(=O)(=O)N1CCN(c2ccc(F)cc2)CC1 | inactive | 
74 | O=C(Nc1ccccc1)N(Cc1cccnc1)Cc1ccco1 | inactive | 
75 | O=C(O)c1cc(S(=O)(=O)N(Cc2ccccc2)c2ccccc2)ccc1Cl | inactive | 
76 | CN(C(=O)COC(=O)CNC(=O)C12CC3CC(CC(C3)C1)C2)c1ccccc1 | inactive | 
77 | O=C(c1[nH]ncc1-c1ccc(Cl)cc1)C1CO1 (centres undefined) | 7.38 µM (active) | 
78 | COc1ccc(Nc2nnc(C)c3ccccc23)cc1 | inactive | 

Row | Structure (SMILES) | Potency | activity change, negative = inhibition
79 | CC(C)c1ccc(NC(=O)Cn2ncc3ccccc32)cc1 | inactive | 
80 | Cc1ccc2nc(NC(=O)C3CSC4(C)CCC(=O)N34)sc2c1 (centres undefined) | inactive | 
81 | O=C(COC(=O)c1ccc([N+](=O)[O-])cc1Cl)NC(=O)c1ccccc1 | inactive | 
82 | O=C(CSc1nc2[nH]ncc2c(=O)[nH]1)Nc1ccc(F)cc1 | inactive | 
83 | O=C(COc1ccc(Cl)cc1)NCCS(=O)(=O)N1CCN(c2ccc(F)cc2)CC1 | inactive | 
84 | CCN(CC)c1ccc(S(=O)(=O)N2CCOCC2)cc1NC(=O)CSc1cccc[n+]1[O-] | inactive | 
85 | COc1ccccc1NC(=O)CSc1nnc(Cc2cccn2C)n1-c1ccc(F)cc1 | 10.4 µM (active) | 
86 | COc1ccc(/C=N/NC(=O)c2ccc(Cl)cc2)cc1COC(C)=O | inactive | 
87 | Cc1ccccc1OCC(=O)N(Cc1cccc(F)c1)C1CCS(=O)(=O)C1 (centres undefined) | inactive | 
88 | CC(=O)N[C@@H](C)C(=O)N1CCC(n2nccc2NC(=O)CCCc2ccccc2)CC1 | inactive | 
89 | O=C(Nc1ccc(CN2CCOCC2)cc1)c1cc(Cl)ccc1Cl | inactive | 
90 | COc1ccccc1Nc1nc(N)nc(CSC(=S)N2CCOCC2)n1 | inactive | 
91 | O=C(O)CCn1c(Cc2ccccc2)nc2ccccc21 | inactive | 
92 | CCC(CC)c1nnc(NC(=O)C2=COCCO2)s1 | inactive | 
93 | CC1c2nc3ccccc3n2C(CC(=O)NCCCN2CCOCC2)C(=O)N1Cc1ccccc1 (centres undefined) | inactive | 
94 | CC1(C)CC(=O)CC2(C1)NCC(c1ccccc1Cl)c1c2[nH]c2ccccc12 (centres undefined) | 10.4 µM (active) | 
95 | CCCC[C@H]1COCCS(=O)(=O)N1Cc1cccc(Cl)c1 | inactive | 
96 | O=C1Nc2cc(C(=O)N3CCN(c4ccc(F)cc4)CC3)ccc2NC1CSCc1cccc(F)c1 (centres undefined) | inactive | 
97 | CC(C)(C)C1CCC(C(=O)NCC(c2cccs2)N2CCOCC2)CC1 (centres undefined) | inactive | 
98 | COc1ccc(C)cc1NC(=O)c1cc(-c2ccccc2)nc2c1cnn2C(C)C | 4.65 µM (active) | 
99 | COc1ccc(NC(=O)CCCNC(=O)Cn2cnc3sc4c(c3c2=O)CCCC4)cc1OC | inactive | 
100 | COC(=O)C1=C(O)/C(=C/c2ccc(OCC(=O)Nc3ccccc3)cc2)N=C1C | inactive | 
101 | CCOc1ccccc1NC(=O)CCc1nnc2ccc(NCc3ccco3)nn12 | inactive | 
102 | Cc1cc(C)c2nc3nc(C)cc(C)c3c(N)c2c1 | 2.33 µM (active) | 
103 | COC(=O)c1cc(S(=O)(=O)NCC2CCN(Cc3ccc(Cl)cc3)CC2)cn1C | inactive | 
104 | Cc1cc(C)c(C)c(S(=O)(=O)Nc2ccc(O)cc2)c1C | 7.38 µM (active) | 
